# High-throughput results (PubChem)
# This is a sample that favours compounds with a hit; in the whole collection about 4.5% have one here.
# 697 NFkB inh – inhibitors of PMA/ionomycin-induced NF-kB reporter, 697 cells, primary screen, B-cell NF-kB inhibitor project, cell-based, luminescence, uHTS; 697 B-cell NF-kB luciferase reporter, 16 h; inhibition, % at 4 µM; 0.33% of 330,000 active; in the data active = inhibition above about 35%
# Beta cell apopt – inhibitors of cytokine-induced beta cell apoptosis, primary screen, luminescence; protection from apoptosis, % (concentration not given with the values); AID 435005, 2010; INS-1E cytokine-induced death, ATP luminescence, 48 h; percent of positive-control rescue, neutral wells zero; 0.8% of 300,000 active;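 active = Every replicate reaches about 75%, or at least half do and their mean reaches it too, limit read from the data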;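 note: 0% = cytokine-treated negative control wells and 100% = positive control rescue; higher means more ATP so stronger rescue from cytokine killing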
# Mdm2-MdmX inh – inhibitors of human Mdm2-MdmX association, primary screen, cell-based, luminescence, split luciferase, SaOS-2, uHTS | Protein Mdm4 (Homo sapiens) + E3 ubiquitin-protein ligase Mdm2 (Homo sapiens), … | SaOS-2 split-luciferase Mdm2/MdmX complementation | inhibition, % at 8 µM | 3% of 330,000 active | AID 485346, 2010;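 active = inhibition of at least 50% at 8 µM in the primary screen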
# Target sequence (O15151 whole entry, looked up): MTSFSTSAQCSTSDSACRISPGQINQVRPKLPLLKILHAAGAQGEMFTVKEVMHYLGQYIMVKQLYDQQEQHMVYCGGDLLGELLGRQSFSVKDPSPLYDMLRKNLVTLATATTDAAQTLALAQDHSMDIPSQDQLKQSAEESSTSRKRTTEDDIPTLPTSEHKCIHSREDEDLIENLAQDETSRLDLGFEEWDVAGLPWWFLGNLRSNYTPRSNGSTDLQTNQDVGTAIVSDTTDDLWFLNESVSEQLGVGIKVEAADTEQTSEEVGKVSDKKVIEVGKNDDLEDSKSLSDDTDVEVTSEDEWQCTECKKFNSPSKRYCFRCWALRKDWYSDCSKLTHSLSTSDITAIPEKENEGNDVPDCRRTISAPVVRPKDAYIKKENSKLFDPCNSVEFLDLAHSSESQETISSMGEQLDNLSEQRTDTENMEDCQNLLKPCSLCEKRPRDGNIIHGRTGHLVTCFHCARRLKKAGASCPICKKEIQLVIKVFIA
# Target sequence (Q00987 whole entry, looked up): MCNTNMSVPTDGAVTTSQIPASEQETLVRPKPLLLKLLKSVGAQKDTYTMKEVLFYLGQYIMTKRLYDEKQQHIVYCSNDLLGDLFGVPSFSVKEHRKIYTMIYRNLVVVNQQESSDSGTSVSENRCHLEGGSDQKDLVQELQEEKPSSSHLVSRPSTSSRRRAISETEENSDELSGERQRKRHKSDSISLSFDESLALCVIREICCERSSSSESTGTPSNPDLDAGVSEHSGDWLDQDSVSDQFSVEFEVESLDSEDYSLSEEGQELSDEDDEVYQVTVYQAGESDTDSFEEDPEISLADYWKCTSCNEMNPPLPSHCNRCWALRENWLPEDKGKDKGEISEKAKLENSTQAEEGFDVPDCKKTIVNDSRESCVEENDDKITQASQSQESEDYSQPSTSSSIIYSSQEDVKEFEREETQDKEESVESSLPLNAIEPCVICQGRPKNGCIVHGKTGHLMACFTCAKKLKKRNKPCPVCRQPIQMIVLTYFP
# Gli-Sufu antag – Gli-Sufu pathway antagonists, primary screen, luciferase luminescence, Sufu-KO-LIGHT cells, uHTS. 0.74% of 340,000 active. inhibition, % at 5 µM. AID 588413, 2011. Sufu-KO-LIGHT fibroblasts, Gli luciferase reporter luminescence;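 active = inhibition above about 55%, limit read from the data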;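 note: 0% = DMSO-treated cells and 100% = wells with medium but no cells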
# Jurkat NFkB inh – inhibitors of induced NF-kB luciferase reporter, primary screen, TCR NF-kB activation inhibitor project, cell-based, luminescence, uHTS. Jurkat, PMA/ionomycin-induced NF-kB luciferase reporter. inhibition, % at 4 µM. 0.53% of 330,000 active. AID 435003, 2010; in the data active = inhibition above about 50%
# CSC inhib – cancer stem cell viability inhibitors, primary screen, luminescence; cancer stem cell-like cells viability; inhibition, % at 7.5 µM; 1.1% of 300,000 active; AID 2717, 2010; in the data active = inhibition above about 75%; tested in HMLE shEcad cells
# Mdm2 MdmX conf – Mdm2-MdmX complex disruptors, retested hits, confirmation, luminescence, single concentration; shares compounds with Mdm2-MdmX inh; Mdm2-MdmX binding, luminescent assay; inhibition, % at 8 µM; 55% of 10,000 active; AID 489028, 2010; in the data active = inhibition above about 40%
# Full FLuc ctr – full-length luciferase signal inhibition, confirmation, counter-screen for Mdm2/MdmX interaction inhibitor project, cell-based, single concentration, SaOS-2; SaOS-2 full-length luciferase counterscreen, luminescence; shares compounds with Mdm2-MdmX inh; AID 504607, 2011; inhibition, % at 8 µM; 77% of 6,200 active;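 active = mean inhibition at 8 µM reaching about 37%, which flags the compound as non-specific, limit read from the data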;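 note: p53-null SaOS-2 cells with luciferase driven by a doxycycline-inducible promoter; compound on cells about two nights before reading with doxycycline added after day one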
# Numbers without * were called inactive; ? = inconclusive; / = no result shown.
SMILES,697 NFkB inh,Beta cell apopt,Mdm2-MdmX inh,Gli-Sufu antag,Jurkat NFkB inh,CSC inhib,Mdm2 MdmX conf,Full FLuc ctr
Clc1ccc(-n2ncc3c(N4CCCC4)ncnc32)cc1,-208.0,-1.2,50.9*,17.2,-100.8,1.6,65.8*,168.3*
COC(CNC(=O)c1ccc(CS(=O)(=O)c2ccccc2)o1)OC,-0.6,/,-5.6,27.0,-4.5,-3.9,/,/
CCCCCCCNC(=O)C1(CC2CC(c3ccccc3)=NO2)CCNCC1 (stereo not drawn),1.8,-4.0,53.9*,14.2,8.4,21.5,10.6,/
O=C(NC(C(=O)N/N=C/c1cc([N+](=O)[O-])ccc1O)c1n[nH]c(=O)c2ccccc12)c1ccccc1 (stereo not drawn),-0.4,-0.1,16.5,-8.7,-17.2,/,/,/
N#Cc1cc(C(=O)c2cc(Cl)ccc2O)cn(-c2ccccc2)c1=O,1.5,7.7,4.0,-3.5,-15.1,-7.0,/,/
CCOc1ccc(C(=O)N[C@H](C(=O)Nc2cccc(S(=O)(=O)N3CCCCC3)c2)C(C)C)cc1,11.6,3.2,50.7*,-5.2,25.5,6.9,31.7,/
O=C(C1CCN(S(=O)(=O)c2cnc[nH]2)CC1)N1CCN(c2ccc([N+](=O)[O-])cc2)CC1,13.2,-8.0,-9.6,4.4,0.7,-35.3,/,/
FC(F)(F)c1cccc(NC(=S)NCc2ccc(Cl)cc2)c1,-8.1,18.1,82.9*,-1.1,1.7,59.5,22.5,/
O=[N+]([O-])c1c(NCCCO)cc(Sc2nc3ccccc3s2)c2nonc12,12.8,-0.2,99.2*,-3.2,-45.2,-4.2,56.2*,2.6
Cc1cccc(CS(=O)(=O)c2nnc([C@H](Cc3ccccc3)NC(=O)OC(C)(C)C)o2)c1,-4.3,53.4,97.3*,2.5,23.6,94.8*,56.3*,53.7*
COC(=O)c1ccc(CN(C)S(=O)(=O)c2cccs2)cc1,-18.7,-1.4,-24.4,-18.3,-14.5,-16.1,/,/
S=c1[nH]nc(-c2cc(-c3ccccc3)n[nH]2)n1/N=C/C(Br)=C/c1ccccc1,-131.3,?,99.8*,-7.1,33.4,83.0*,84.0*,24.2
CC(C)n1cc(CNC(=O)C2CCC(=O)N(Cc3ccccc3F)C2)cn1 (stereo not drawn),-3.5,-4.4,11.8,-8.2,-1.6,5.9,/,/
CCOC(=O)c1ccc(-c2ccc3c(c2)CCC3)nc1C,-182.8,-2.0,-129.8,-92.3,-118.8,-7.2,/,/
Cc1ccn2c(NCc3ccccc3)c(-c3cccc(SC4CCCCC4)c3)nc2c1,4.3,-1.0,58.0*,2.8,13.7,98.8*,-2.1,/
COc1cccc(NC(=O)CN(C)C(=O)c2cc(-c3cccc(Br)c3)nc3ccccc23)c1,6.9,3.7,69.8*,-6.0,-4.5,36.0,35.9,/
CC(=O)NC(=S)Nc1ccc(NC(=O)c2cccs2)cc1,-14.4,-0.3,1.8,-44.9,-16.3,-18.3,/,/
O=C(O)COc1ccccc1/C=N/NC(=O)CSc1nc2ccccc2s1,2.9,-5.6,-17.2,3.6,3.2,0.3,/,/
COCCN(C(=S)Nc1ccc(C)cc1)C(C)c1cccnc1 (stereo not drawn),7.8,-0.3,-24.6,-2.2,-5.6,-18.2,/,/
Cc1[nH]n(-c2ccc(Br)cc2)c(=O)c1/C=N/NC(=O)c1ccccc1,-46.2,104.2*,52.6*,36.0,-8.5,80.1*,51.7*,46.6*
CC(=O)Nc1nonc1-c1nc2ccccc2n1Cc1ccccc1,-10.7,1.9,69.9*,11.2,13.5,44.6,65.6*,117.7*
CN1CC(c2ccccc2)C2(SC(=S)N(Cc3ccco3)C2=O)C12C(=O)Nc1ccccc12 (stereo not drawn),-9.1,3.8,75.5*,5.7,4.2,104.5*,54.0*,51.4*
